Here are results for 15 compounds from PubChem BioAssay (NCATS).

In one assay the test system is CRL-7250. Briefly: Cytotoxic Profiling of Annotated Libraries Using Quantitative High-Throughput Screening (AID 1296008). The settings on record: Five cell lines viability, CellTiter-Glo ATP luminescence, 48-72 h; max response: stronger effect = lower value. The procedure, abridged: (§1)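 Cells exposed to compounds for 48 or 72 hr at 37 degrees Celsius. Viability read as ATP-coupled luminescence with CellTiter-Glo after 10 min at room temperature.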
On the technique in general: Cellular ATP, detected with luciferase, serves as a proxy for viable cell number.

The subject of a further assay is HEK293. Described as above. The note with it: Five cell lines viability, CellTiter-Glo ATP luminescence, 48-72 h; max response: stronger effect = lower value. The method, boiled down: as §1
In assay [1] the test system is HaCat. Described as above. The settings on record: Five cell lines viability, CellTiter-Glo ATP luminescence, 48-72 h; max response: stronger effect = lower value. The procedure, abridged: as §1
A further assay has as its system KB-3-1. The description is as above. The note with it: Five cell lines viability, CellTiter-Glo ATP luminescence, 48-72 h; max response: stronger effect = lower value. The procedure, abridged:
as §1

Another assay concerns NIH3T3. The assay is described as above. The note with it: Five cell lines viability, CellTiter-Glo ATP luminescence, 48-72 h; max response: stronger effect = lower value. The method, boiled down:
as §1

Assay [2] has as its system HACAT. Briefly: qHTS assay to identify novel small-molecules to repurpose for Merkel cell carcinoma treatment (AID 1296009). The settings on record: MCC and control cell lines, CellTiter-Glo viability, 72 h; at 44.8 µM (top of the series) unless noted. The method, boiled down:
(§2)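 CellTiter-Glo luminescence after 72 hr compound exposure at 37 degree celsius gave cell viability. Libraries NPC and MIPE were run as 8- and 11-point dose responses; RLUs normalized to DMSO (negative) and no-cell (cytotoxicity) controls.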
For orientation: qHTS replaces the single test concentration by a dilution series.

For the next assay, the system named is HEK293T. The description is as above. The settings on record: MCC and control cell lines, CellTiter-Glo viability, 72 h; at 44.8 µM (top of the series) unless noted. The method, boiled down:
as §2

A further assay concerns MCC-13. The description is as above. The note with it: MCC and control cell lines, CellTiter-Glo viability, 72 h; series mostly up to 46 µM. The method, boiled down:
as §2

The next assay concerns MCC-26. The description is as above. The note with it: MCC and control cell lines, CellTiter-Glo viability, 72 h; series mostly up to 46 µM. The procedure, abridged: as §2
Another assay deals with MKL-1. The description is as above. The note with it: MCC and control cell lines, CellTiter-Glo viability, 72 h; series mostly up to 46 µM. The procedure, abridged: as §2

Where “and” joins values, the source holds several entries; their conditions need not be identical. Equal values may be shown once. Records with an inconclusive call do not appear. Unmarked numbers belong to inactive results. Calls of active or inactive are those of the source. Calls follow the shape of the dose curve; as a rule, active = well fitted inhibition curve with a large enough effect; inconclusive = small, poorly fitted or top-dose-only effect; inactive = flat fitted curve, though single readings scatter.
% is scaled to controls: 0 for no effect and ±100 for the full control effect; potency is read from the fitted curve at half-maximal effect.
Also: nearly all actives have a fitted effect of over 60% in size.

For the compound `CCOC(=O)OC(C)OC1=C(C(=O)Nc2ccccn2)N(C)S(=O)(=O)c2ccccc21` (stereo not drawn), the outcome with CRL-7250, in the assay on HEK293, in the assay with HaCat [1], with HACAT [2] and in the assay on HEK293T was inactive. Further, the max response with KB-3-1 was 2.11%; in the assay on NIH3T3, 3.47%. In addition, the Potency result in the assay on MCC-13, in the assay with MCC-26 and with MKL-1 was “inactive” in each case.

For the compound `CC1(C)O[C@@H]2[C@@H](CO[C@@]3(COS(N)(=O)=O)OC(C)(C)O[C@@H]23)O1`, the max response in the assay on CRL-7250 was -9.34%; with KB-3-1, 12.1%; in the assay on NIH3T3, -0.846%. Further, the outcome with HEK293, with HaCat [1], with HACAT [2] and in the assay on HEK293T was inactive. For the same compound, the Potency result with MCC-13, with MCC-26 and in the assay with MKL-1 was “inactive” each time.

In the case of `Cc1ccc(C(=O)C(C)CN2CCCCC2)cc1` (stereo not drawn), the max response with CRL-7250 is -2.76% and -2.03%; in the assay with HEK293 it was 0.201%; with KB-3-1 it was 7.56% and -13.6% and 2.39%; in the assay with NIH3T3 it was -4.42%. In addition, the outcome in the assay on HaCat [1] and in the assay on HACAT [2] was “inactive; activator” throughout. Also, the outcome in the assay on NIH3T3 was inactive. Further, the Potency result with MCC-13, with MCC-26 and in the assay with MKL-1 was “inactive” each time.

In the case of `C[C@H](O)C(=O)Nc1c(I)c(C(=O)NC(CO)CO)c(I)c(C(=O)NC(CO)CO)c1I`, the call in the assay with CRL-7250, in the assay with HaCat [1] and in the assay on HACAT [2] was inactive. In addition, the max response in the assay with HEK293 was -5.81%; with KB-3-1, 3.55%; with NIH3T3, -5.03%. In addition, the Potency result in the assay with MCC-13, in the assay with MCC-26 and in the assay with MKL-1 was “inactive” in each case.

`Cc1c(N(C)CS(=O)(=O)O)c(=O)n(-c2ccccc2)n1C`: the call in the assay on CRL-7250, in the assay with HEK293, with HaCat [1], with NIH3T3, with HACAT [2] and in the assay with HEK293T was inactive. Further, in the assay on KB-3-1, the max response was 16.1%. For the same compound, the Potency result with MCC-13, in the assay on MCC-26 and in the assay with MKL-1 was “inactive” throughout.

Turning to `N[C@H](Cc1c[nH]c2ccccc12)C(=O)O`, the max response in the assay with CRL-7250 was -25%; in the assay on KB-3-1, 5.87%; in the assay with NIH3T3 it was 3.07%. The call in the assay on HEK293, with HaCat [1], in the assay on HACAT [2] and in the assay with HEK293T was inactive. In addition, the Potency result with MCC-13, with MCC-26 and with MKL-1 was “inactive” each time.

As for `O=C1OCCN1/N=C/c1ccc([N+](=O)[O-])o1`, the max response in the assay on CRL-7250 was -8.39%; in the assay with HEK293, -25%; in the assay with KB-3-1 it was -3.42%. Besides, the call in the assay on HaCat [1], in the assay with NIH3T3 and with HACAT [2] was inactive. Besides, the Potency entry in the assay on MCC-13 and with MCC-26 was “inactive” in each case.

Take `O=C1c2ccccc2C(=O)C1c1ccccc1`: the max response in the assay on CRL-7250 was -3.39%; with KB-3-1 it was -18.6%. Also, the compound was classed as inactive in the assay on HEK293, in the assay with HaCat [1], in the assay with NIH3T3, with HACAT [2] and in the assay on HEK293T. The Potency entry with MCC-13, in the assay with MCC-26 and with MKL-1 was “inactive” in each case.

With `Oc1ccc(O)cc1`, the outcome in the assay on CRL-7250, in the assay on HaCat [1] and with HACAT [2] was inactive. The figures for the max response in the assay on HEK293, in the assay with KB-3-1 and in the assay with NIH3T3 were -16.2%, -4.96% and -10.8%, respectively. The Potency entry with MCC-13 and with MCC-26 was “inactive” each time. Besides, the Potency in the assay on MKL-1 is 5.31 µM (active).

Regarding `Cc1cc(O)c(C(C)C)cc1Cl`, the results for the max response in the assay with CRL-7250, in the assay on KB-3-1 and in the assay on NIH3T3 were -3.05%, 1.71% and 2.6%, respectively. Moreover, the compound was called inactive in the assay with HEK293, in the assay with HaCat [1], in the assay on HACAT [2] and in the assay on HEK293T. Moreover, the Potency result with MCC-13, in the assay on MCC-26 and in the assay on MKL-1 was “inactive” each time.

As for `CCC(C(=O)OCCN(CC)CC)c1ccccc1` (stereo not drawn), the compound was called inactive in the assay on CRL-7250, with HaCat [1] and with HACAT [2]. Besides, the max response is 3.62% in the assay with HEK293, -12.7% in the assay with KB-3-1 and -17.3% with NIH3T3. The Potency entry with MCC-13, with MCC-26 and in the assay with MKL-1 was “inactive” each time.

As for `Cc1ncc(CSSCc2cnc(C)c(O)c2CO)c(CO)c1O`, the figures for the max response in the assay on CRL-7250, with KB-3-1 and with NIH3T3 were -3.39%, -0.0269% and 4.82%, respectively. Besides, the outcome with HEK293, in the assay with HaCat [1], with HACAT [2] and in the assay on HEK293T was inactive. In addition, the Potency entry in the assay on MCC-13, in the assay on MCC-26 and in the assay on MKL-1 was “inactive” each time.

With `CC(=O)O[C@]1(C(C)=O)CC[C@H]2[C@@H]3C[C@H](C)C4=CC(=O)CC[C@]4(C)[C@H]3CC[C@@]21C`, the compound was called inactive in the assay on CRL-7250, in the assay on KB-3-1 and in the assay on NIH3T3. Further, the Potency in the assay on HEK293 is 15 µM (active). Also, the max response was -32.7% and 2.19% in the assay on HaCat [1]; 9.44% with KB-3-1; -18.3% in the assay with NIH3T3. The Potency result in the assay with MCC-13, in the assay on MCC-26 and in the assay on MKL-1 was “inactive” throughout.

`COc1ccc(C2C(=O)c3ccccc3C2=O)cc1`: the max response in the assay with CRL-7250 was -6.18%; in the assay with HEK293 it was -6.61%; in the assay on KB-3-1 it was 1.39%. The compound was classed as inactive in the assay on HaCat [1], in the assay on NIH3T3 and in the assay with HACAT [2]. The Potency entry in the assay on MCC-13, in the assay with MCC-26 and in the assay with MKL-1 was “inactive” in each case.

`O=C(O)CNC(=O)c1ccccc1`: the max response with CRL-7250 was 2.85%; in the assay with HEK293, -10.7%; with KB-3-1 it was -0.856%. For the same compound, the outcome with HaCat [1], in the assay with NIH3T3 and with HACAT [2] was inactive. Besides, the Potency entry with MCC-13, in the assay on MCC-26 and in the assay with MKL-1 was “inactive” in each case.
